Where “and” joins values, the source holds several entries; their conditions need not be identical. Equal entries are not always repeated. Results filed as inconclusive are left out. Calls of active or inactive are those of the source. Unless noted, no rule for the calls is given here.
Experiments:
[1] = Cy5 fluorescence interference with SSB-bound oligo, artefact control for HCV NS3 helicase inhibitor project, biochemical, NIH Clinical Collection, E. coli SSB (AID 743268)
[2] = tested on: Hepatitis C virus NS3 helicase; test: HCV NS3 helicase inhibitors, primary screen, biochemical, fluorescence polarization, NIH Clinical Collection (AID 743270); details: NS3 helicase binding to Cy5-dT15 DNA, stronger effect = higher value, concentration not given here
[3] = target: Single-stranded DNA-binding protein (Escherichia coli (strain K12)) (UniProt P0AGE0); test: E. coli SSB displacement from DNA, counter-screen for HCV NS3 helicase inhibitor project, biochemical, fluorescence polarization, NIH Clinical Collection (AID 743271; in the data active = inhibition above about 28%); details: stronger effect = higher value, concentration not given here
[4] = fluorescence interference in NS3h assay format, artefact control for HCV NS3 helicase inhibitor project, biochemical, NIH Clinical Collection (AID 743272); details: fluorescence interference counterscreen, stronger effect = lower value;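 also: HCV NS3 helicase with a Cy5 labelled single stranded DNA probe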
[5] = tested on: Neuropilin-2 / VEGF-C interaction (human); test: inhibitors of NRP2–VEGF-C binding, biochemical, microplate binding format, z-score (AID 743281); details: microplate NRP2/VEGF-C binding assay; stronger effect = lower value
[6] = modulation of C. elegans fzo-1 (AID 1259413);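 also: fzo-1 mutant C. elegans worms in liquid wells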; details: C. elegans fzo-1 modulator screen, mean read-out; stronger effect = higher value
[7] = tested on: Aerobactin synthetase IucA (Klebsiella pneumoniae); test: IucA aerobactin synthetase inhibitors, biochemical, Tocris library, absorbance (AID 1345561); details: purified IucA enzyme assay, absorbance (OD) read-out; stronger effect = lower value;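 tested at 8 µM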;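 also: 100% = enzyme without compound and 0% = no enzyme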
[8] = circadian clock period modulators, cell-based, LOPAC library, luminescence reporter (AID 2774); details: circadian reporter cells, at 7 µM, actives lie on both sides;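 also: values are relative to mean of DMSO wells on each plate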
[9] = hESC survival regulators, cell-based (AID 493140); details: human embryonic stem cell survival screen; stronger effect = higher value;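 also: cells exposed to compounds for four days before counting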
[10] = tested on: Hepatitis C virus NS3 helicase; test: HCV NS3 helicase inhibitors, primary screen, biochemical, fluorescence polarization, LOPAC1280 library (AID 687035; in the data active = inhibition above about 37%); details: Purified HCV NS3 helicase, Cy5-dT15 ssDNA binding fluorescence polarization; stronger effect = higher value; concentration not given here
[11] = Cy5 fluorescence quenching or enhancement artefacts, artefact control for HCV NS3 helicase inhibitor project, biochemical, LOPAC1280 (AID 687037); details: Cy5-DNA-NS3h complex fluorescence interference counterscreen
[12] = growth inhibition of DIPG glioma cells, dose response, cell-based, SU-DIPG-XVII, MIPE5.0, CellTiter-Glo, qHTS (AID 1347060; cut-off not given, nearly all actives have AC50 up to about 26 µM); details: SU-DIPG-XVII viability, CellTiter-Glo ATP luminescence
[13] = growth inhibition of DIPG glioma cells, dose response, cell-based, JHH-DIPG-1, MIPE4.0, CellTiter-Glo, qHTS (AID 1347062; cut-off not given, nearly all actives have AC50 up to about 27 µM;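 also: cells exposed to compound for two days before readout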); details: JHH-DIPG-1 viability, CellTiter-Glo ATP luminescence
[14] = phospholipid biosynthesis inhibitors in animal cells, primary screen, cell-based, LOPAC library, screen 4 (AID 1347384); details: phospholipid biosynthesis inhibition screen, at 10 µM
[15] = survival rescue of mitochondrial mutant cells in low glucose, primary screen, MELAS cybrids, Rieske KO mouse fibroblasts, CellTiter-Glo (AID 1508586;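 active = mean z-score across replicates of 1.96 or higher in either the MELAS or the Rieske mutant cell line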;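 also: z relative to plate mean and SD of compound and empty wells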)
[16] = target: Mitogen-activated protein kinase 7 (Homo sapiens) (UniProt Q13164); test: ERK5 transactivation activators in reporter cells, primary screen, cell-based, HTS (AID 1508626;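 active = luciferase signal above three times the same-plate solvent-only control wells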;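 also: luciferase driven by Gal4-ERK5 fusion binding five Gal4 sites before minimal TATA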); details: HeLa Gal4-ERK5 transactivation, 18 h, at 5 µM, stronger effect = higher value
[17] = viability rescue of complex I mutant cybrids, primary screen, cell-based, galactose medium, ATP luminescence (AID 1645843;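 active = z-score of at least 1.8 in each of two replicates, scored against plate mean and spread of sample wells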;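 also: positive z means more ATP and so rescue of galactose-driven cybrid death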); details: complex I mutant cybrid cells, 72 h, stronger effect = higher value
[18] = target: ATP-dependent translocase ABCB1 (Homo sapiens) (UniProt P08183); test: MDR1 (ABCB1) efflux transporter inhibition, cell-based (AID 377; in the data active = fluorescence slope change above about 50%); details: MDR1-expressing cells, fluorescent substrate accumulation slope; stronger effect = higher value; concentration not given here
[19] = liver-stage malaria parasite growth inhibition, primary screen, cell-based, HepG2, luciferase luminescence, HepG2 viability (AID 624349; in the data active = parasite load remaining mostly below about 12%, no sharp cut-off; inactive = mostly above about 10%;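 also: 100% = mean of DMSO negative control wells on the same plate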); details: P. berghei liver stage in HepG2, luciferase luminescence, concentration not given here; parasite load remaining: stronger effect = lower value; viability: measured here: HepG2 viability without parasites
[20] = sensitizers of A549 cells to miR-34 induction, primary screen, imaging, A549 dox-inducible miR-34, nuclei and caspase counts (AID 1347080;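 active = compounds whose cell count with miR-34 switched on is under 0.7 times the count with it off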); details: A549 miR-34 inducible, Hoechst nuclei count, 48 h
[21] = growth inhibition of DIPG glioma cells, dose response, cell-based, SU-DIPG-IV, MIPE4.0, CellTiter-Glo, qHTS (AID 1347063; cut-off not given, nearly all actives have AC50 up to about 30 µM;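 also: compound exposure lasted 48 hours before the viability readout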); details: SU-DIPG-IV viability, CellTiter-Glo ATP luminescence
[22] = growth inhibition of DIPG glioma cells, dose response, cell-based, SU-DIPG-XIII, MIPE5.0, CellTiter-Glo, qHTS (AID 1347064; cut-off not given, nearly all actives have AC50 up to about 23 µM); details: SU-DIPG-XIII viability, CellTiter-Glo ATP luminescence
[23] = viability loss in pontine glioma line – cell-based, SU-DIPG-XXV, MIPE5.0, CellTiter-Glo, qHTS, dose response (AID 1347065; cut-off not given, nearly all actives have AC50 up to about 26 µM;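 also: cells exposed to compound for 48 hours before ATP readout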); details: CellTiter-Glo ATP luminescence
[24] = JHH-DIPG-1 glioma cell viability, MIPE5.0 library, CellTiter-Glo luminescence, qHTS (AID 1347067; cut-off not given, nearly all actives have AC50 up to about 26 µM;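 also: cells exposed to compound for 48 hours before readout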); details: JHH-DIPG-1 glioma viability, CellTiter-Glo ATP luminescence
[25] = SU-DIPG-XXV glioma cell viability, MIPE5.0 library, qHTS (AID 1347068; cut-off not given, nearly all actives have IC50 up to about 30 µM)
[26] = target: NAD(+) hydrolase SARM1 (Homo sapiens) (UniProt Q6SZW1); test: SARM1 TIR NADase inhibitors, cell lysate, NAD-Glo luminescence (AID 1508614;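 active = compound whose remaining NAD level is above about 45 nM, limit read from the data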;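 also: higher remaining NAD means stronger inhibition of SARM1 NADase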); details: SAM-TIR HEK293T lysate NADase, at 1 µM, stronger effect = higher value
[27] = differential killing of epithelial or mesenchymal cells, primary screen, imaging, PC-3E GFP, TEM4-18 mCherry, co-culture (AID 1345086;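 active = compounds killing one labelled cell type while sparing the other, by normalised counts and ratio limits, not self-fluorescent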;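 as to all read-outs here: cells exposed to compound for 72 h before imaging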;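 as to red/green cell ratio (normalised): normalised mesenchymal count divided by normalised epithelial count so high means epithelial killing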); details: imaging cell counts, at 1 µM; for red/green cell ratio (normalised): actives lie on both sides, counts scaled to control wells, 1 = unselective
[28] = MELAS cybrid survival, CellTiter-Glo 48 h, stronger effect = higher value
[29] = Rieske KO mouse fibroblast survival, CellTiter-Glo 72 h
[30] = measured here: epithelial PC-3E GFP cell survival
[31] = measured here: mesenchymal TEM4-18 mCherry cell survival

Chain of ATP-dependent translocase ABCB1 (Homo sapiens) (P08183 whole entry, looked up): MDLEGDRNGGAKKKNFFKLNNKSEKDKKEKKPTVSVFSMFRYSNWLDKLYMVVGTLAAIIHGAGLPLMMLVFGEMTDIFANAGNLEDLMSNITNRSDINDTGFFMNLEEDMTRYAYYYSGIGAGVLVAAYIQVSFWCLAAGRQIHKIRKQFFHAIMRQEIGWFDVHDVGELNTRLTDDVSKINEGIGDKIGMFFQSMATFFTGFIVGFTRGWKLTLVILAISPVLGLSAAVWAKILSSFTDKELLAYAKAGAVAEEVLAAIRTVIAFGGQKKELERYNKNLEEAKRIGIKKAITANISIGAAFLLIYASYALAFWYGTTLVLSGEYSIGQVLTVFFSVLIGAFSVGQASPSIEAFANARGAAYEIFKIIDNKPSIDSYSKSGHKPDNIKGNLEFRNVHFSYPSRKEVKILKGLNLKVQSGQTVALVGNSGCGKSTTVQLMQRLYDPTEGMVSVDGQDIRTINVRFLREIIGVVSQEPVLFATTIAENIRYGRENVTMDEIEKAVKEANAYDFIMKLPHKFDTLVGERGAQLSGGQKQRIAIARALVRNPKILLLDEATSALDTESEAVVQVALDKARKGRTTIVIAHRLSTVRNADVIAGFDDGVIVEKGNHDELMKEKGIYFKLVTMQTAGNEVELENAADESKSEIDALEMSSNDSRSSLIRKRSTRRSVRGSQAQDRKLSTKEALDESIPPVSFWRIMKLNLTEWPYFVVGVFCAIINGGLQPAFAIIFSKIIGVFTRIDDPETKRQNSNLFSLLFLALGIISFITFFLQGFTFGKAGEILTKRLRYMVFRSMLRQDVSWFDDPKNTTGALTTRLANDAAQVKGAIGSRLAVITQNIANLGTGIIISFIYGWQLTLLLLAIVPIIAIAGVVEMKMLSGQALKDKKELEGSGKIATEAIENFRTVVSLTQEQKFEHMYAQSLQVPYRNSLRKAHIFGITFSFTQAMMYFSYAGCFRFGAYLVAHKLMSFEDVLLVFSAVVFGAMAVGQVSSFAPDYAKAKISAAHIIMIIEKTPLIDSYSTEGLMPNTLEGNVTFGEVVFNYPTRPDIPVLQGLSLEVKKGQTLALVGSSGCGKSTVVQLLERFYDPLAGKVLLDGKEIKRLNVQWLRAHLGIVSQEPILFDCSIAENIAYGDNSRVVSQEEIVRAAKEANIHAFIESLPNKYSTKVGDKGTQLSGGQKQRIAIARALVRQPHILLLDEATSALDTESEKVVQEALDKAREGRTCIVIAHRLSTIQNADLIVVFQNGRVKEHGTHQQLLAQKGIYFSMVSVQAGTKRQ
Chain of NAD(+) hydrolase SARM1 (Homo sapiens) (Q6SZW1 whole entry, looked up): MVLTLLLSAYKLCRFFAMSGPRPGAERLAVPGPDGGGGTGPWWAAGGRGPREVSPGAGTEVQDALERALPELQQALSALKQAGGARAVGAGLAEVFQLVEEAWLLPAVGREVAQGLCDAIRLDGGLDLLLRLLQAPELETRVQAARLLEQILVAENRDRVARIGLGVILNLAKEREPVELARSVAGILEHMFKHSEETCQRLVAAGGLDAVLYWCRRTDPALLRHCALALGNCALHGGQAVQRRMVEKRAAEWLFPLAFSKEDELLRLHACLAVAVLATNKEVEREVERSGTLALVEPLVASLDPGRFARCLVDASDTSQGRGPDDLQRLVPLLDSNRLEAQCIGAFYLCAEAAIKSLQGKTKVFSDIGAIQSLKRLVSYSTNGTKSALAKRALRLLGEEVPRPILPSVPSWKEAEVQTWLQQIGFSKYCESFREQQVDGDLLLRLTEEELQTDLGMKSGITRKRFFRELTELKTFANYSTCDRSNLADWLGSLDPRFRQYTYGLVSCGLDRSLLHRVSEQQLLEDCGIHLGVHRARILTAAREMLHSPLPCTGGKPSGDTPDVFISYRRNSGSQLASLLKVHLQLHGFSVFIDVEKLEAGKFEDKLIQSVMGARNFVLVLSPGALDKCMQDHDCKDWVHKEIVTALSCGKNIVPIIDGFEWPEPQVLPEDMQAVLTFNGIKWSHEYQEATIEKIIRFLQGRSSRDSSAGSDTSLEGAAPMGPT
Chain of Mitogen-activated protein kinase 7 (Homo sapiens) (Q13164 whole entry, looked up, the tested form may be a part): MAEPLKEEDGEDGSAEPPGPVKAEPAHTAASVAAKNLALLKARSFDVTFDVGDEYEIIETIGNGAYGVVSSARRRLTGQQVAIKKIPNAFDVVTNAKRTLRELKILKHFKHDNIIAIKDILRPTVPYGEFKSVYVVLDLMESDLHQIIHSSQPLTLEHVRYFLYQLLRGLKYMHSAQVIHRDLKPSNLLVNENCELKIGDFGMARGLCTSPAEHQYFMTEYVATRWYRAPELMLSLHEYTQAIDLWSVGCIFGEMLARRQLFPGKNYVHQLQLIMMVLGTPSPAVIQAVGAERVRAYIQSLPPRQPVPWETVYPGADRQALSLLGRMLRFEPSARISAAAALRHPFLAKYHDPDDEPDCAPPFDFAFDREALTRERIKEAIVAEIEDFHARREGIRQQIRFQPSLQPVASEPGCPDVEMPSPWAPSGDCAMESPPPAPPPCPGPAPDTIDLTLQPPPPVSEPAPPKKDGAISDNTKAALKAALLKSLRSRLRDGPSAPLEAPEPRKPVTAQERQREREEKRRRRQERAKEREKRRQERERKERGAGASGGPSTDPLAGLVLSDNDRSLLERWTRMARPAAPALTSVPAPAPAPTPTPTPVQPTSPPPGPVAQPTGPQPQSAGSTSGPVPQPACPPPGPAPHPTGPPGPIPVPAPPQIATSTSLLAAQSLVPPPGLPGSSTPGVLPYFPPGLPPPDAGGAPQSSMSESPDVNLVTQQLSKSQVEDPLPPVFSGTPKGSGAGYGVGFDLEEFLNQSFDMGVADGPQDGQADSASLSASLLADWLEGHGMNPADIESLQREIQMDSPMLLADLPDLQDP

In the case of `CC[C@@H]1C(=O)OC[C@@H]1Cc1cncn1C`, the fluorescence ratio [1] is reported as 0.93 (inactive), the inhibition [2] is reported as -5.94% (inactive) and the inhibition [3] is reported as 1.44% (inactive). For the same molecule, the fluorescence ratio [4] was 0.86 (inactive), the z-score [5] was -0.47 (inactive) and the mean signal [6] was 280 (inactive). The remaining activity [7] was 110% (inactive).
In the case of `CC(=O)N1CCN(c2ccc(OC[C@H]3CO[C@](Cn4ccnc4)(c4ccc(Cl)cc4Cl)O3)cc2)CC1`, the period change [8] is reported as -0.195 h (inactive), the survival [9] is reported as 3.25 (inactive) and the inhibition [10] is reported as -5% (inactive). The fluorescence ratio (interference) [11] was 1 (inactive), the fluorescence ratio [1] was 0.93 (inactive) and the inhibition [2] was 4.36% (inactive). The inhibition [3] was 13.8% (inactive), the fluorescence ratio [4] was 0.91 (inactive) and the z-score [5] was 0.168 (inactive). For the same molecule, the mean signal [6] was 283 (inactive), the remaining activity [7] was 114% (inactive) and the outcome [12] was “inactive”. For the same molecule, the AC50 [13] was 23500 nM (active), the outcome [14] was “inactive” and the z-score [15, 28] was 1.22 (inactive) and -0.0928 (inactive). For the same molecule, the z-score [15, 29] was 0.853 and 1.14, the luciferase signal [16] was 40 AU (inactive) and the z-score [17] was -1.2 (inactive) and -0.985 (inactive) and -1.05 (inactive).
With `CO/N=C(/C(=O)N[C@@H]1C(=O)N2C(C(=O)O)=C(COC(N)=O)CS[C@H]12)c1ccco1` the fluorescence slope change [18] was -2.3% (inactive), the survival [9] was 3.92 (inactive) and the mean signal [6] was 235 (inactive).
For `CO/N=C(/C(=O)NC1C(=O)N2C(C(=O)O)=C(COC(C)=O)CSC12)c1csc(N)n1` (stereo not drawn), the mean signal [6] was 238 (inactive).
In the case of `Nc1nc2ccc(Cl)cc2c2nc(-c3ccco3)nn12`, the period change [8] is reported as 0.275 h (inactive), the parasite load remaining [19] is reported as 21.2% (inactive) and the viability [19] is reported as 75.1%. For the same molecule, the inhibition [10] was -2% (inactive), the fluorescence ratio (interference) [11] was 1 (inactive) and the fluorescence ratio [1] was 0.95 (inactive). The inhibition [2] was -2.77% (inactive), the inhibition [3] was -6.26% (inactive) and the fluorescence ratio [4] was 0.95 (inactive). For the same molecule, the z-score [5] was 0.671 (inactive), the mean signal [6] was 260 (inactive) and the remaining activity [7] was 120% (inactive). For the same molecule, the fold change ([20]; stronger effect = lower value, cell number ratio, induced over uninduced) was 1.05 (inactive) and 0.991 (inactive) and 1.02 (inactive), the fold change ([20]; measured here: relative caspase fold change +Dox/-Dox) was 0.947 and 1.47 and 1 and the cell count ([20]; measured here: total cells with miR-34 induction, stronger effect = lower value) was 7130 and 7040 and 7980. The cell count ([20]; measured here: total cells without miR-34 induction) was 6800 and 7110 and 7830, the outcome [14] was “inactive” and the z-score [17] was 0.585 (inactive) and 0.89 (inactive) and -0.13 (inactive).
In the case of `CC(=O)OCC(=O)C12OC(C)(C)O[C@@H]1C[C@H]1[C@@H]3C[C@H](F)C4=CC(=O)C=CC4(C)[C@@]3(F)[C@@H](O)CC12C` (stereo partly drawn), the mean signal [6] is reported as 228 (inactive).
For `CC(=O)SCC(Cc1ccccc1)C(=O)NCC(=O)OCc1ccccc1` (stereo not drawn), the fluorescence slope change [18] was 12.8% (inactive), the survival [9] was 6.5 (inactive) and the fluorescence ratio [1] was 0.96 (inactive). For the same molecule, the inhibition [2] was 3.56% (inactive), the inhibition [3] was 2.21% (inactive) and the fluorescence ratio [4] was 0.86 (inactive). For the same molecule, the z-score [5] was -0.263 (inactive), the mean signal [6] was 251 (inactive) and the outcome [12] was “inactive”. For the same molecule, the AC50 [13] was 469 nM (active), the AC50 [21] was 833 nM (active) and the outcome [22] was “inactive”. For the same molecule, the outcome [23] was “inactive”, the outcome [24] was “inactive” and the outcome [25] was “inactive”. For the same molecule, the z-score [15, 28] was -0.406 (inactive) and 0.283 (inactive) and 0.224 (inactive), the z-score [15, 29] was 0.561 and 0.494 and -0.589 and the remaining NAD [26] was 10 nM (inactive). The z-score [17] was 0.9 (inactive) and 0.57 (inactive).
With `CC[C@]1(O)CC2CN(CCc3c([nH]c4ccccc34)[C@@](C(=O)OC)(c3cc4c(cc3OC)N(C)[C@H]3[C@@](O)(C(N)=O)[C@H](O)[C@]5(CC)C=CCN6CC[C@]43[C@@H]65)C2)C1` (stereo partly drawn) the parasite load remaining [19] was 65.1% (inactive), the viability [19] was 135% and the fluorescence ratio [1] was 0.91 (inactive). For the same molecule, the inhibition [2] was -6.33% (inactive), the inhibition [3] was 1.18% (inactive) and the fluorescence ratio [4] was 0.91 (inactive). For the same molecule, the outcome [5] was “inactive”, the mean signal [6] was 260 (inactive) and the AC50 [13] was 46.9 nM (active).
In the case of `OC[C@H]1O[C@@H](n2cnc3c(NC4CCCC4)nc(Cl)nc32)[C@@H](O)C1O` (stereo partly drawn), the parasite load remaining [19] is reported as 65.4% (inactive), the viability [19] is reported as 67.2% and the fluorescence ratio [1] is reported as 0.94 (inactive). The inhibition [2] was -2.84% (inactive), the inhibition [3] was -1.97% (inactive) and the fluorescence ratio [4] was 0.97 (inactive). For the same molecule, the z-score [5] was -0.619 (inactive) and the mean signal [6] was 256 (inactive).
With `C#C[C@]1(OC(C)=O)CC[C@H]2[C@@H]3CCC4=CC(=O)CC[C@@H]4[C@H]3CCC21C` (stereo partly drawn) the mean signal [6] was 228 (inactive).
With `O=S(=O)([O-])OC[C@H]1O[C@@](COS(=O)(=O)[O-])(O[C@H]2O[C@H](COS(=O)(=O)[O-])[C@@H](OS(=O)(=O)[O-])[C@H](OS(=O)(=O)[O-])[C@H]2OS(=O)(=O)[O-])[C@@H](OS(=O)(=O)[O-])[C@@H]1OS(=O)(=O)[O-].[Al+3].[Na+].[Na+].[O-2].[O-2].[OH-]` the red/green cell ratio (normalised) [27] was 0.81 (inactive), the normalised cell number [27, 30] was 1.15 and the normalised cell number [27, 31] was 0.93.
In the case of `C/C=C1/[C@H]2C=C(C)C[C@]1(N)c1ccc(=O)[nH]c1C2`, the outcome [5] is reported as “inactive” and the mean signal [6] is reported as 229 (inactive).
For `C[C@H](Oc1ccc(Oc2ccc3ncc(Cl)nc3c2)cc1)C(=O)O`, the red/green cell ratio (normalised) [27] was 0.92 (inactive), the normalised cell number [27, 30] was 1.29 and the normalised cell number [27, 31] was 1.18.
For `C[C@@H]1C[C@H]2[C@@H]3CCC4=CC(=O)C=CC4(C)[C@@]3(F)[C@@H](O)CC2(C)[C@H]1C(=O)CO` (stereo partly drawn), the outcome [5] was “inactive” and the mean signal [6] was 245 (inactive).
For `CC#C[C@]1(O)CC[C@H]2[C@@H]3CCC4=CC(=O)CCC4=C3[C@@H](c3ccc(N(C)C)cc3)CC21C` (stereo partly drawn), the outcome [5] was “inactive” and the mean signal [6] was 225 (inactive).
With `CCC(=O)O[C@]1(C(=O)SCF)[C@H](C)C[C@H]2[C@@H]3C[C@H](F)C4=CC(=O)C=CC4(C)[C@@]3(F)[C@@H](O)CC21C` (stereo partly drawn) the outcome [5] was “inactive” and the mean signal [6] was 245 (inactive).
In the case of `CC12C=CC(=O)C=C1CC[C@@H]1[C@@H]2[C@@H](O)CC2(C)[C@H]1CC[C@]2(O)C(=O)COC(=O)CCC(=O)O` (stereo partly drawn), the outcome [5] is reported as “inactive” and the mean signal [6] is reported as 283 (inactive).
In the case of `C=CC1=C(C(=O)O)N2C(=O)[C@@H](NC(=O)/C(=N/OCC(=O)O)c3csc(N)n3)[C@H]2SC1`, the outcome [5] is reported as “inactive” and the mean signal [6] is reported as 257 (inactive).
